# Experimental data published in PubChem BioAssay AID1159580 (chemical genetic matrix, 2015).
# Screen size: about 5,500 compounds; about 2,000 (36%) were called active. Inconclusive results (about 18%) are left out. The list shows a part of the results. A number with no mark means an inactive call. Rule as the data show it: active = normalized growth mostly below about 0.91 (no sharp cut-off); inconclusive = no clear call, values can overlap the other calls; inactive = mostly above about 0.92.
# Test: chemical genetic growth profiling, strain panel (AID 1159580);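 also: tested at 20 µM; growth read once vehicle control cultures reached saturation at 30 °C; 1 = growth at the plate median or of vehicle wells; lower values mean less growth of the strain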
# Details: S. cerevisiae deletion strains, growth OD
smiles,measurement,setting,value
COc1cc(OC)cc(/C(N)=N\O)c1,normalized growth,"locus YAR019C, strain CDC15, active compounds read low",0.981
same,normalized growth,"locus YBL105C, strain PKC1, active compounds read low",0.99
same,normalized growth,"locus YBR135W, strain CKS1, active compounds read low",0.986
same,normalized growth,"locus YBR136W, strain MEC1, active compounds read low",0.975
same,normalized growth,"locus YBR160W, strain CDC28, active compounds read low",0.993
same,normalized growth,"locus YDL017W, strain CDC7, active compounds read low",0.989
same,normalized growth,"locus YDL028C, strain MPS1, active compounds read low",0.982
same,normalized growth,"locus YDL101C, strain DUN1, active compounds read low",0.992
same,normalized growth,"locus YDL108W, strain KIN28, active compounds read low",0.982
same,normalized growth,"locus YDL132W, strain cdc53, active compounds read low",0.997
same,normalized growth,"locus YDL214C, strain PRR2, active compounds read low",0.956
same,normalized growth,"locus YDR052C, strain DBF4, active compounds read low",0.991
same,normalized growth,"locus YDR054C, strain cdc34, active compounds read low",0.992
same,normalized growth,"locus YDR226W, strain ADK1, active compounds read low",0.994
same,normalized growth,"locus YDR477W, strain SNF1, active compounds read low",0.958
same,normalized growth,"locus YER123W, strain YCK3, active compounds read low",0.927
same,normalized growth,"locus YER133W, strain GLC7, active compounds read low",0.971
same,normalized growth,"locus YFL009W, strain cdc4, active compounds read low",0.991
same,normalized growth,"locus YFL029C, strain CAK1, active compounds read low",0.975
same,normalized growth,"locus YFR003C, strain YPI1, active compounds read low",0.99
same,normalized growth,"locus YFR019W, strain FAB1, active compounds read low",0.961
same,normalized growth,"locus YFR028C, strain CDC14, active compounds read low",0.994
same,normalized growth,"locus YGR040W, strain KSS1, active compounds read low",0.959
same,normalized growth,"locus YGR052W, strain FMP48, active compounds read low",1.02
same,normalized growth,"locus YGR092W, strain DBF2, active compounds read low",0.943
same,normalized growth,"locus YHR030C, strain SLT2, active compounds read low",0.874
same,normalized growth,"locus YHR079C, strain IRE1, active compounds read low",0.909
same,normalized growth,"locus YHR082C, strain KSP1, active compounds read low",0.994
same,normalized growth,"locus YHR205W, strain SCH9, active compounds read low",0.891
same,normalized growth,"locus YIL147C, strain SLN1, active compounds read low",0.963
same,normalized growth,"locus YJL095W, strain BCK1, active compounds read low",0.875
same,normalized growth,"locus YJL128C, strain PBS2, active compounds read low",0.967
same,normalized growth,"locus YJL157C, strain FAR1, active compounds read low",0.983
same,normalized growth,"locus YJR016C, strain ILV3, active compounds read low",0.997
same,normalized growth,"locus YJR066W, strain TOR1 (second series), active compounds read low",0.929
same,normalized growth,"locus YJR066W, strain TOR1, active compounds read low",0.966
same,normalized growth,"locus YKL048C, strain ELM1, active compounds read low",0.962
same,normalized growth,"locus YKL067W, strain YNK1, active compounds read low",0.961
same,normalized growth,"locus YKL101W, strain HSL1, active compounds read low",0.925
same,normalized growth,"locus YKL193C, strain SDS22, active compounds read low",0.992
same,normalized growth,"locus YKL203C, strain TOR2, active compounds read low",1.01
same,normalized growth,"locus YLR113W, strain HOG1, active compounds read low",0.847 (active)
same,normalized growth,"locus YLR133W, strain CKI1, active compounds read low",0.958
same,normalized growth,"locus YLR403W, strain SFP1, active compounds read low",0.937
same,normalized growth,"locus YML070W, strain DAK1, active compounds read low",0.943
same,normalized growth,"locus YMR001C, strain CDC5, active compounds read low",0.991
same,normalized growth,"locus YMR205C, strain PFK2 (second series), active compounds read low",0.963
same,normalized growth,"locus YMR277W, strain FCP1, active compounds read low",0.997
same,normalized growth,"locus YNL006W, strain LST8, active compounds read low",0.993
same,normalized growth,"locus YNL020C, strain ARK1, active compounds read low",0.959
same,normalized growth,"locus YNL161W, strain CBK1, active compounds read low",0.988
same,normalized growth,"locus YNL183C, strain NPR1, active compounds read low",0.95
same,normalized growth,"locus YNL207W, strain RIO2, active compounds read low",0.988
same,normalized growth,"locus YNL222W, strain SSU72, active compounds read low",0.991
same,normalized growth,"locus YNL307C, strain MCK1 (second series), active compounds read low",0.951
same,normalized growth,"locus YOL078W, strain AVO1, active compounds read low",0.991
same,normalized growth,"locus YOL136C, strain PFK27, active compounds read low",0.955
same,normalized growth,"locus YOR061W, strain CKA2, active compounds read low",0.925
same,normalized growth,"locus YOR119C, strain RIO1, active compounds read low",0.983
same,normalized growth,"locus YOR231W, strain MKK1, active compounds read low",0.904
same,normalized growth,"locus YOR329C, strain SCD5, active compounds read low",0.987
same,normalized growth,"locus YPL031C, strain PHO85, active compounds read low",0.958
same,normalized growth,"locus YPL153C, strain RAD53, active compounds read low",0.943
same,normalized growth,"locus YPL204W, strain HRR25, active compounds read low",0.973
same,normalized growth,"locus YPL209C, strain IPL1, active compounds read low",0.988
same,normalized growth,"locus YPL256C, strain CLN2, active compounds read low",0.891
same,normalized growth,"locus YPR025C, strain CCL1, active compounds read low",0.986
same,normalized growth,"locus YPR106W, strain ISR1, active compounds read low",0.988
same,normalized growth,"locus YPR111W, strain DBF20, active compounds read low",0.986
same,normalized growth,"strain NNK1, active compounds read low",0.992
same,normalized growth,"strain TSCII, active compounds read low",0.996
